Compound activity (PubChem BioAssay)
Compounds with a hit are over-represented: about 9.3% of the library has one in this group of screens.
Fluor 339 460 – intrinsic fluorescence of library compounds, ex339/em460 – biochemical, MLSMR library, data from DPM-DC assay, artefact control, profiling panel; 65,000 compounds, 5.5% hits; compound autofluorescence, ex339/em460 nm, NADH buffer; hits give high values; 1 = no-compound wells, NADH background; fluorescence fold increase at 10 µM;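 active = at 10 µM, mean starting fluorescence two-fold or more over control wells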;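 note: signal is the first read of a kinetic run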
M1 ag – activates the M1 muscarinic receptor | B-score at 10 µM | 64,000 compounds, 3% hits | AID 626 | CHO-M1 cells, Fluo-4 calcium fluorescence, agonist mode; hits give high values;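 active = fluorescence rise, raw or as B-score row- and column-corrected plate score, outside the 99.7% band of its plate's samples, either direction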
Abs 340nm – compound absorbs light at 340 nm; compound absorbance at 340 nm, fold over control; fold change at 10 µM; 65,000 tested, under 10 active; AID 708;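 active = at 10 µM dose, initial 340 nm absorbance at least 2 fold that of control wells; inactive = change under 2 fold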;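 note: initial absorbance extrapolated from kinetic A340 decline of NADH oxidation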
mHtt clearance – mutant huntingtin protein clearance | AID 853 | 47,000 compounds, 0.42% hits | inhibition, % at 1.5 µM | HeLa Exon1htt(103Q)mCFP, aggregate imaging; zero = plate's median compound well;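 active = inhibition of aggregate fluorescence above about 70%, also judged a hit by eye on the cell image, limit read from the data, passing the limit was not always enough; inconclusive = no rule stated for this call; inactive = not judged a hit on image review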;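 note: cells exposed to compound for three days before fixation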
M1 antagonist – blocks the rat M1 muscarinic receptor response to acetylcholine | CHO-M1 cells, Fluo-4 calcium, ACh EC80 antagonist mode; hits give low values | AID 628 | B-score at 10 µM | P08482 | 64,000 compounds, 3.4% hits;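 active = calcium fluorescence response, raw or row-and-column corrected B-score, differing from the plate sample mean either way at a set confidence level, mostly lower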
NADH enzymes – inhibitors of enzymes used to reach an NAD/NADH endpoint; coupled PK/LDH NADH assays, four targets; IC50, µM (series often up to 10 µM), for the others: top-dose inhibition; 65,000 compounds, 0.02% hits;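 active = single-dose screening hits from any of four coupled enzyme assays that gave an IC50 when retested across doses; inconclusive = no clear call, values can overlap the other calls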;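 note: the DPM-DC format reads NADH fluorescence rather than 340 nm absorbance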
M1 agonist conf – confirmation of rat M1 muscarinic receptor agonists. AID 1488. fluorescence change (max-min) at 10 µM. shares compounds with M1 ag. 1,700 compounds, 19% hits. CHO-M1 cells, Fluo-4 calcium fluorescence, agonist mode; actives lie on both sides;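 active = fluorescence change differs from the solvent-only DMSO control mean at a set confidence level in both duplicate runs; inconclusive = differs from solvent-only control mean in just one of two runs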;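 note: an EC20 dose of acetylcholine follows compound addition during the same imaging run; raw fluorescence intensity difference in instrument units with no normalization to controls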
M4 agonist ctr – activates rat M4 receptor in counter-screen for M1 agonists; shares compounds with M1 ag; CHO M4/Gqi5 cells, Fluo-4 calcium fluorescence, agonist mode; actives lie on both sides; fluorescence change (max-min) at 10 µM; 1,700 compounds, 9% hits;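 active = fluorescence change differing from the plate's solvent-only control wells at 99.7% confidence in both duplicates, whether higher or lower; inconclusive = differs from solvent controls in only one of two duplicates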
Target sequence (P08485 whole entry, looked up): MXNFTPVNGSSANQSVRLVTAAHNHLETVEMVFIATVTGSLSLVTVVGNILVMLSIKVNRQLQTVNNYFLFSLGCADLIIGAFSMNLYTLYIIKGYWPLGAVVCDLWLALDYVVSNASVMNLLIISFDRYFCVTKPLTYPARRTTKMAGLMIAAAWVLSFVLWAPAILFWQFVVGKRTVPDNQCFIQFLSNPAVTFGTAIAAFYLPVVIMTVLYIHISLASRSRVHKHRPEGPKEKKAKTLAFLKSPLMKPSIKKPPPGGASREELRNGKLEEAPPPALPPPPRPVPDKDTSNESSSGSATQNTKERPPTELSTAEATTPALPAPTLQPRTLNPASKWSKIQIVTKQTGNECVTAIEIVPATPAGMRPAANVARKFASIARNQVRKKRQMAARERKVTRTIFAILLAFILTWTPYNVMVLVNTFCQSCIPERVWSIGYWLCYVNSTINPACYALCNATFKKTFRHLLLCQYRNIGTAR
An asterisk follows results filed as active; ? = inconclusive; . = not tested or not shown.

SMILES	Fluor 339 460	M1 ag	Abs 340nm	mHtt clearance	M1 antagonist	NADH enzymes	M1 agonist conf	M4 agonist ctr
CCOC(=O)N1CCN(c2nc3ccccc3nc2C(C#N)C(=O)NCCc2ccccc2)CC1 (configuration not stated)	1.5	22*	1.1	17	-0.62	2%	?	81
O=C(Cn1ncc2c1-c1ccccc1OC2)Nc1ccc(Cl)cn1	1.1	-0.49	0.97	.	-0.21	3%	.	.
CN1CCN(c2ccccc2NC(=O)COc2ccc(Br)cc2)CC1	.	.	.	40	.	.	.	.
Cc1ccc2[nH]c3c(c2c1)CN(C(=O)CN1CC(C)OC(C)C1)CC3 (configuration not stated)	1.1	8.4*	1	.	-0.019	5%	31	17
CCOc1ccc(-c2nc(CSCC(=O)N3CCN(C(=O)c4ccco4)CC3)c(C)o2)cc1	1.1	-3.5*	1	.	-0.36	8%	?	-42
CC1(C)Cc2c(c(-c3ccccc3)nc3[nH][nH]c(=O)c23)CO1	1	-0.059	1	.	-0.93	4%	.	.
Clc1cccc(-c2nnc3sc(-c4ccc5c(c4)OCO5)nn23)c1	1.2	-0.061	1.1	.	-0.045	1%	.	.
Cc1c(C(=O)NC(C)C)oc2c1-c1[nH]ncc1CC2	1.5	0.47	1	3	-0.76	1%	.	.
CC1Cc2ccccc2N1C(=O)CN1C(=O)NC(C)(c2ccc3c(c2)OCCO3)C1=O (configuration not stated)	1	5.6*	0.98	-14	1.4	10%	14	-17
CCN1CCCC1CN(Cc1cc2c(C)cc(C)cc2[nH]c1=O)C(=O)NC1CCCCC1 (configuration not stated)	1.6	-0.4	1.1	12	-2.1	10%	.	.
COc1ccccc1OCC(O)Cn1c(=N)n(Cc2ccccc2)c2ccccc21 (configuration not stated)	1.1	0.19	1.1	-45	0.0072	4%	.	.
Cc1cccc2cc(CN(Cc3ccc(F)cc3)C(=O)N(C)C)c3nnnn3c12	1	6.2*	1	29	-2.1	5%	?	-21
Cc1ccc2nc(-c3ccccn3)cc(C(=O)N3CCN(c4ncccn4)CC3)c2c1	1.1	3.6*	1	.	-2.1	4%	-1.9	-22
CN1C(=O)C(O)(CC(=O)c2ccccn2)c2cc(Br)ccc21 (configuration not stated)	1.2	-2.7*	1	.	0.44	8%	?	-54
CCCCC1(C)OC(=O)C(=Cc2ccc(N(CC)CC)cc2)C(=O)O1 (configuration not stated)	.	.	.	2	.	.	.	.
CCCCc1ccc(C2C(C#N)=C(N)SC(N)=C2C#N)s1	1.1	-1.8	1	36	-1.1	4%	.	.
CCOC(=O)N1CCN(S(=O)(=O)c2cccc3ccc(C)nc23)CC1	1.1	0.017	1.1	.	0.22	3%	.	.
CC(C)c1cc(CN2CCN(CCC#N)CC2)cc(C(C)C)c1O	1.1	27*	0.99	.	-0.12	2%	14	-33
CCOC(=O)N1CCN(C(=O)c2nn(-c3cc(OC)cc(OC)c3)c(=O)c3ccccc23)CC1	0.75	6.4*	1	.	0.38	11%	-2.2	?
O=C(CCCn1c(=S)[nH]c2cc3c(cc2c1=O)OCO3)N1CCN(c2ccccc2)CC1	1	3.2*	1.1	.	-0.62	7%	?	-60
CCOC(=O)c1sc2nc(N3CCOCC3)c3c(c2c1N)CCC3	3.6*	2*	1.1	-32	-0.4	11%	?	-44
Cc1[nH]c2ccc(-c3nnc(SCC(=O)N4CCCc5ccccc54)o3)cc2c1C	2	45*	1.1	-83	-1.1	14%	?	-41
COc1cccc(NC(=O)N(CCCN2CCOCC2)C(C)c2cc3ccccc3o2)c1 (configuration not stated)	.	.	.	7	.	.	.	.
